Measurements from PubChem BioAssay AID743380 (National Center for Advancing Translational Sciences (NCATS), 2014).
The source made the active and inactive calls. Calls come from the whole dose curve.

Molecular target: Phosphatidylinositol 4-phosphate 5-kinase type-1 alpha (Homo sapiens) (UniProt Q99755)
Assay: qHTS for Inhibitors of PI5P4K: PI4P5K-alpha 32P-ATP TLC Secondary Assay for Probe SAR
Details: recombinant PI4P5K-alpha, 32P-ATP TLC phosphorimager
Text: In addition to finding PI5P, we discovered the type II phosphatidylinositol 5-phosphate 4-kinase (PI5P4K) family (alpha, beta, gamma isoforms) that catalyze the conversion of PI5P to PI(4,5)P2. Alternatively, PI(4,5)P2 can also be synthesized through phosphatidylinositol-4-phosphate (PI4P) by the type I phosphatidylinositol 4-phosphate 5-kinases (PI4P5K). These PI5P4K enzymes therefore represent one way by which cells can regulate endogenous PI5P levels and play important roles in insulin signaling and in stress responses. […] A qHTS PI5P4K-alpha ADP-Glo assay was developed to identify specific modulators of human PI5P4K, phosphatidylinositol-5-phosphate 4-kinase (Type II PIPK). To confirm that the active compounds and their analogs were true and selective inhibitors, a secondary Thin-layer Chromatography (TLC) assays against recombinant PI5P4K-alpha, PI4P5K-alpha or PI5P4K-beta that utilize a radioactively labeled ATP were developed. The data herein is the result of the PI4P5K-alpha TLC assay. […]
The kinase reaction was carried out in a total of 50 microL of kinase buffer (50 mM HEPES pH 7.4 and 10 mM MgCl2) containing 20 microM of the lipids that were suspended by sonication. […] The radiolabeled product, PI(4,5)P2, was quantified with a phosphorimager (Molecular Dynamics, STORM840, GE Healthcare, Waukesha, WI, USA).

Chain of Phosphatidylinositol 4-phosphate 5-kinase type-1 alpha (Homo sapiens) (Q99755 whole entry, looked up): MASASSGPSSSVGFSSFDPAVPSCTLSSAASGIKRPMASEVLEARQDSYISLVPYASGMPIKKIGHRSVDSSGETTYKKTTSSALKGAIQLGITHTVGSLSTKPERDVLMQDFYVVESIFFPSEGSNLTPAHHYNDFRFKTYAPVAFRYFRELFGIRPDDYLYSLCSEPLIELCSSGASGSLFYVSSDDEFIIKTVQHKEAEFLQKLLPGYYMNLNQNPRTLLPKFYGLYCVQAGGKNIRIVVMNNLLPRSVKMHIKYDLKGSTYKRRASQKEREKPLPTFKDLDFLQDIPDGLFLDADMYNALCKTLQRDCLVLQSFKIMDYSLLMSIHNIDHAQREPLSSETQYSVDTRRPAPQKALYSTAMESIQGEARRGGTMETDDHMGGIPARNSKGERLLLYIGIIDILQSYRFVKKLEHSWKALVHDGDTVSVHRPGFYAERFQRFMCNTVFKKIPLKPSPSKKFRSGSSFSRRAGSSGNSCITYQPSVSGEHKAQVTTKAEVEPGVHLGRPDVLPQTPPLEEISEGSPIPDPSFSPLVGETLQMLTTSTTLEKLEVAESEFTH

| SMILES | Potency |
| --- | --- |
| O=C1Nc2ccc(C(=O)c3ccco3)cc2/C1=C/c1cc(Cl)c(O)c(Cl)c1 | 0.498 µM (active) |
